Source: PubChem
S1P4 ag: agonists of human S1P4 receptor | S1P4-expressing cell line, agonist reporter assay | 220,000 tested, 0.35% active | activation, % at 4.98 µM | O95977; in the data active = activation above about 11%;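 also: 0% = DMSO vehicle and 100% = reference agonist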
S1P4 antagonist: antagonists of human S1P4 receptor | O95977 | S1P4-expressing cells, antagonist mode, reporter read-out | inhibition, % at 4.98 µM | 220,000 tested, 0.26% active | AID 1510; in the data active = inhibition above about 29%;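 also: 0% = wells stimulated with agonist and 100% = vehicle wells without agonist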
S1P3 antag: antagonists of human S1P3 receptor | Q99500 | CHO S1P3 NFAT-BLA reporter, FRET fluorescence, antagonist mode | inhibition, % at 4.98 µM | 170,000 tested, 0.27% active | AID 485;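 active = inhibition above the plate cutoff, the mean inhibition of test wells on that plate plus 3 SD, cut at about 28% in these data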;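 also: cells challenged with S1P at its EC80 of 0.8 µM; blue over green emission ratio from cleaved BLA substrate after 4 h stimulation; 0% = S1P-stimulated wells and 100% = unstimulated DMSO-only wells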
Target sequence (Q99500 whole entry, looked up): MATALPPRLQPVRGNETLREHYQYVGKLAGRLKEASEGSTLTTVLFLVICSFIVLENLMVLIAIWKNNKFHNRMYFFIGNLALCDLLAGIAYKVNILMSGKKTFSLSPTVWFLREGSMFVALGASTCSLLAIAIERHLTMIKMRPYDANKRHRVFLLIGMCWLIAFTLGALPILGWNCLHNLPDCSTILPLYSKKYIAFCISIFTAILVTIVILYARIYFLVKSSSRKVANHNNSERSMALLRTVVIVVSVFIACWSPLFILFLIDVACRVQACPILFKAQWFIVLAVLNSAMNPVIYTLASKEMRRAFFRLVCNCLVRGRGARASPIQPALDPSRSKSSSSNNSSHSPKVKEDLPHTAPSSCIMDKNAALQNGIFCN
EP2 modulator: EP2 receptor (human) modulation. 260,000 tested, 0.83% active. P43116. EP2-expressing cells, cAMP HTRF FRET, PGE2 co-stimulation. induction, % at 25 µM;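 active = compounds whose cAMP rise, as percent of the full-agonist control response, exceeds 60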;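 also: rat C6 glioma line stably carrying human EP2 under a CMV promoter; the protocol text gives 20 µM as final concentration; 100% = response of wells given 1 µM PGE2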
PGE2 EP2 inh: inhibitors of human EP2 prostaglandin E2 receptor. inhibition, % at 25 µM. 260,000 tested, 0.52% active. C6 glioma cells expressing human EP2, cAMP TR-FRET; cells stimulated with saturating PGE2. P43116. AID 1422;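 active = percent inhibition above 40 after rounding to a whole number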;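 also: rat C6 glioma host cells with rolipram phosphodiesterase inhibitor present; the protocol text gives 20 µM as final concentration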
Active calls of the source: *; x = no result shown; ! = not confirmed by another sample. In the library only some 2% were active in any assay of this set; here they are far more common.

SMILES | S1P4 ag | S1P4 antagonist | S1P3 antag | EP2 modulator | PGE2 EP2 inh
Cc1nc(SCC(=O)Nc2ccc(F)cc2)nc2c1CCCC2 | x | x | x | -82 | 54*
COc1ccc(C2(NCc3ccc(OCC(=O)N4CCOCC4)cc3)CC2)cc1 | x | x | x | -49 | 7
Cc1cccc(NC(=O)CSc2nc3sc4c(c3c(=O)[nH]2)CCCC4)c1C | x | x | x | -13 | 45*
COc1ccc(CC(=O)Nc2cccc(-c3nnc(-c4cccc(C)c4)o3)c2)cc1OC | -1 | -20 | 85* | -14 | 12
COc1ccc(Nc2nc3ccccc3nc2-n2nc(C)cc2C)cc1 | 0 | 19 | x | 65* | 9
Cc1cc([N+](=O)[O-])c(C(C)(C)C)cc1N | 1 | 14 | x | 10 | 9
Cc1ccccc1OCC(=O)Nc1ccc(N2CCN(C(=O)C(C)C)CC2)cc1 | x | x | x | -69 | 4
Cc1ccc(CN(CCCn2ccnc2)Cc2c(C)oc3ccccc23)s1 | x | x | x | 6 | 7
S=c1[nH]ccn1-c1cccc(Cl)c1Cl | -2 | -3 | -11 | -48 | 5
CC(C)=Cc1oc2ccc([N+](=O)[O-])cc2c1N1CC(C)OC(C)C1 (centres undefined) | 1 | -2 | -5 | 62* | 9
CN1[C@H](C(=O)Nc2ccccc2C(F)(F)F)C[C@H](c2ccc(F)cc2)NS1(=O)=O | x | x | x | -20 | x
CCCn1c(=O)c(C(=O)Nc2ccccc2F)c(O)c2ccccc21 | x | x | x | 9 | 17
COc1ccc(NC(=O)CSc2nnc(C(C)C)n2C)c(OC)c1 | x | x | x | 9 | 19
CC1(C)S[C@H]2[C@H](NC(=O)Cc3ccccc3)C(=O)N2[C@@H]1C(=O)O | x | x | x | 19 | 49*
N#Cc1c(SCC(N)=O)nc(-c2ccccc2)c2c1CCCC2 | 0 | -10 | 8 | 25 | 25
Cc1nc2cc(-c3cccs3)nn2c(N(C)CCO)c1C | x | x | x | -45 | 6
O=C1COc2nc3ccccc3cc2CN1Cc1ccc2c(c1)OCO2 | x | x | x | -137 | x
CC(=O)N1c2ccccc2C2(O)N=C(C)SC12 (centres undefined) | 1 | 2 | -8 | -90 | 42*
NC(=O)c1c(NC(=O)c2cccs2)sc2c1CCCCCC2 | 0 | -20 | 54* | 1 | 14
CC(C)(C)OC(=O)N[C@@H](Cc1ccccc1)c1nnc(SCC(=O)O)o1 | 0 | 18 | -36 | 14 | 7
CC(C)(C)NC(=O)c1cccc2c1OC(C)(C)C2 | -1 | -3 | -2 | 40 | 5
CO[C@@H]1/C=C\O[C@]2(C)Oc3c(C)c(O)c4c(O)c(c(CN5CCN(C)CC5)c(O)c4c3C2=O)NC(=O)C(C)=C/C=C\[C@@H](C)[C@@H](O)[C@H](C)[C@@H](O)[C@H](C)[C@H](OC(C)=O)[C@@H]1C | x | x | x | 28 | 40*
O=C1COc2ccc(S(=O)(=O)N3CCS(=O)(=O)CC3)cc2N1 | x | x | x | -24 | 8
O=C(OCC#CCSc1nnc(-c2ccncc2)o1)c1ccccc1 | x | x | x | 4 | 8
COc1c(C)cccc1C(=O)NC(=S)Nc1cccc2nsnc12 | -1 | 6 | -1 | -80 | 129*
SMILES | S1P4 ag | S1P4 antagonist | S1P3 antag | EP2 modulator | PGE2 EP2 inh
CCN(Cc1cc(=O)n2ccsc2n1)Cc1nc2ccccc2c(=O)[nH]1 | -1 | -3 | -9 | 4 | 6
COc1ccc(-c2nc3c4ccccc4ccn3c2CN2CCCCC2)cc1OC | 0 | 9 | 10 | 64* | 9
Cc1cccc2c1Sc1ccccc1CC2=O | 1 | -26 | x | 64* | 15
CCN1CCc2c(sc(NC(=S)NC(=O)/C=C/c3ccccc3)c2C(N)=O)C1 | x | x | x | -177 | 84*
O=c1cc(-c2ccccc2)oc2ccc(O)cc12 | 0 | -24 | -4 | -6 | 9
Cc1[nH]cnc1CN(CCCn1ccnc1)CC1CC=CCC1 (centres undefined) | x | x | x | 15 | 8
Nc1c(S(=O)(=O)c2cccs2)c2nc3ccccc3nc2n1/N=C/c1cccc(O)c1 | -3 | -2 | -44 | -7 | 41*
CSC(=[SH+])[N-]N=C(c1ccccn1)c1ccccn1.[Cu][Br] | x | x | x | -64 | 108*
O=C(N1CCc2c(nc(N3CCOCC3)[nH]c2=O)C1)C1(c2ccc(Cl)cc2)CC1 | x | x | x | -36 | x
NC(=O)c1sc2nccc(Nc3ccccc3)c2c1N | 0 | -6 | 72* | x | 10
CN(C)CCOC(=O)CCN1C(=O)/C(=C/c2cccs2)SC1=S | x | x | x | -115 | 5
CC1=C(C)/C(=N\OS(=O)(=O)c2ccc(C)cc2)C=CC1=O | 1 | 43* | 0 | -58 | 24
COCn1c(-c2ccc(OC)c(OC)c2)nc2ccccc21 | 2 | -3 | 10 | x | 5
CC[n+]1c(/C=C2\Sc3ccc4ccsc4c3N2C)ccc2cc(C)ccc21 | x | x | x | -61 | 32
C=CCn1c(=O)c(C(=O)NCCN(CC)CC)c(O)c2ccccc21 | -1 | -17 | x | -4 | 6
COc1ccc(NC(=O)CSc2nc3ccccc3cc2Cc2ccccc2)cc1 | -1 | -12 | x | 57 | 7
COCC(C)n1c(C)cc(C(=O)CSc2nc3ccccc3c(=O)[nH]2)c1C (centres undefined) | -1 | -10 | 14 | 62* | 7
CCCC(=O)Nc1cccc(NC(=O)c2ccc([N+](=O)[O-])o2)c1 | x | x | x | -100 | 42*
CC(C)N=c1scc(-c2cccs2)n1/N=C/c1ccc(O)c(O)c1O | 17* | -14 | -2 | -63 | 12
O=C(Nc1ccccc1C(=O)NCc1ccco1)c1ccccc1 | 0 | -8 | 14 | 7 | 10
Cc1ccc(C(c2nnnn2C2CCCCC2)N2CCN(C(=O)c3ccco3)CC2)cc1 (centres undefined) | x | x | x | 54 | 10
Fc1ccc(CN(CCCN2CCOCC2)Cc2cccnc2)c(F)c1 | x | x | x | -38 | 7
CCc1c(C(=O)Nc2cc(C)ccc2OC)[nH]c(C)c1C(C)=O | 0 | -11 | 58* | 15 | 7
CC1=NOC(=O)/C1=C\c1ccc(-c2ccc(Br)cc2)o1 | 1 | 6 | -20 | -69 | 76*
CCOC(=O)c1sc(N/N=C/c2cccc(C)c2)nc1C | 1 | -16 | x | 46 | 13
SMILES | S1P4 ag | S1P4 antagonist | S1P3 antag | EP2 modulator | PGE2 EP2 inh
Cc1ccc(NC(=O)c2cc(N3C(=O)C=CC3=O)ccc2N2CCOCC2)cc1Cl | -1 | -4 | -2 | -59 | 94*
N#CC[N+]1(Cc2ccccn2)CCCC1 | x | x | x | 8 | 42*
CN(C)C(=O)CSc1nc(-c2ccccc2)c(-c2ccccc2)o1 | 1 | -7 | -5 | 63* | 8
c1ccc2c[n+](CCCC[n+]3ccc4ccccc4c3)ccc2c1 | x | x | x | -5 | 43*
C=C(C)Cn1c(COc2ccccc2)nc2ccccc21 | x | x | x | 69* | 11
O=C(O)c1cccc(-c2ccc(/C=N/Nc3ccc([N+](=O)[O-])cc3)o2)c1 | -1 | 20 | 14 | -62 | 25
C/C(=N\NC(=S)NCc1ccccc1)c1ccccc1 | 0 | 2 | 0 | 22 | 4
Cc1noc(C)c1COC(=O)COc1cccc2c1OC(C)(C)C2 | -1 | 0 | -9 | 65* | 10
CSc1cnn(Cc2ccccc2)c(=O)c1SCc1ccccc1 | 1 | -16 | -8 | 12 | 9
CN1CCN(c2ccccc2NC(=O)c2ccc(N3CCCCC3)c([N+](=O)[O-])c2)CC1 | 0 | -7 | -5 | -8 | 8
Cc1nn(C)c(C)c1NC(=O)Cn1nc2c3c(C)c(C)sc3nc(C(C)C)n2c1=O | x | x | x | -38 | x
